# This is one part of the list. How many sequences the whole screen found active is unknown.
# Target: furin, P09958
# Assay: furin cleavage Z-score vs untreated control; higher = more cleavage, active = 3.5 or more, inactive = 1 or less, 8 variable residues between constant flanks
# How it was run: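 Purified furin digested bead-held 8-mer peptide–cDNA fusions at 1:10 enzyme:substrate in 0.01 ml of 50 mM HEPES pH 7.5 with CaCl2 and NaCl for 7.5, 15 or 30 min. The cleavage Z-score compares sequencing counts of released DNA with furin-free reactions on a log scale, with lowess adjustment and median absolute deviation scaling.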
# Chain of furin, P09958 (P09958 whole entry): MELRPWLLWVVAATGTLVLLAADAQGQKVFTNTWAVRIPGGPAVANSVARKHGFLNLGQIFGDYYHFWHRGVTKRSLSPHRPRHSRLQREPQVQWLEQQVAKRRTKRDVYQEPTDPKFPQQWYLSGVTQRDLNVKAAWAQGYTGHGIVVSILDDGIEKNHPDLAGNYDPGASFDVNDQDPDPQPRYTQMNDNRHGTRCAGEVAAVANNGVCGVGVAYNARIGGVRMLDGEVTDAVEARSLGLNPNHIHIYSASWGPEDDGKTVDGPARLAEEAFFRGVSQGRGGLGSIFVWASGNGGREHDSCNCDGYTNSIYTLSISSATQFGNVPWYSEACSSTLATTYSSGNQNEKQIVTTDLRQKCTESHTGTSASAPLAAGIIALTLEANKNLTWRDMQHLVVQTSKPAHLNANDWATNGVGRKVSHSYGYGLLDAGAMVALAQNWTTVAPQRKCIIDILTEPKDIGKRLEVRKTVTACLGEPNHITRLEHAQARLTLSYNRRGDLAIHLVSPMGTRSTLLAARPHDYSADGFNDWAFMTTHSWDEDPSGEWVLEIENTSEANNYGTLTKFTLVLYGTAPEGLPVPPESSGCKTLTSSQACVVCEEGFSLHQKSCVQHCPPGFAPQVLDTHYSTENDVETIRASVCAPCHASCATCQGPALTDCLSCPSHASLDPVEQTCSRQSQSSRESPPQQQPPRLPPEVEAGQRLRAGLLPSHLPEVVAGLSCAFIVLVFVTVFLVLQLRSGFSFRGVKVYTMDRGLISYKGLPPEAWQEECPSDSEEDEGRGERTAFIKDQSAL
Sequence,furin cleavage Z-score (7.5 min),furin cleavage Z-score (15 min),furin cleavage Z-score (30 min)
CARRSRLKRAAGNASASA [FS-496],11.4 (active),11.7 (active),8.87 (active)
CALGNIIMFAAGNASASA [HC1575],-0.725 (inactive),-1.13 (inactive),-0.0117 (inactive)
CALGRRTKRAAGNASASA [FS-50],9.24 (active),10.5 (active),6.44 (active)
CAAEIRLKRAAGNASASA [FS-1442],9.68 (active),9.78 (active),8.4 (active)
CARRVRCSGAAGNASASA [FS-2802],-0.409 (inactive),0.495 (inactive),0.927 (inactive)
CALGSRYKKAAGNASASA [FS-819],-0.0568 (inactive),-0.0472 (inactive),-0.113 (inactive)
CAAEQFKQKAAGNASASA [HC1023],0.841 (inactive),0.435 (inactive),-1.43 (inactive)
CARRSRCIRAAGNASASA [FS-1405],9.51 (active),10.1 (active),8.44 (active)
CAAENRALRLAGNASASA [FS-113],0.559 (inactive),-1.89 (inactive),1.32
CAVCWTVYHGAGNASASA [HC699],-0.241 (inactive),1.41,-1.21 (inactive)
CAEVVTSTPVAGNASASA [HC2239],-0.71 (inactive),-0.517 (inactive),-0.991 (inactive)
CATTPCSGVWAGNASASA [HC1910],-0.00612 (inactive),1.65,0.601 (inactive)
